Test results taken from PubChem BioAssay (NCATS).
Records with an inconclusive call do not appear. Where a call stands in place of a potency, no number is given. The source made the active and inactive calls. Calls follow the shape of the dose curve; as a rule, active = well fitted curve in the direction sought with a large enough effect; inconclusive = small, poorly fitted or top-dose-only effect, or another doubt; inactive = no such curve, though single readings can be large; an effect the other way counts as inactive or inconclusive.

system: Zika virus NS2B-NS3 protease (linked construct); assay: Confirmatory screen NINDS AMC qHTS for Zika virus inhibitors (AID 1347152); conditions: Purified linked NS2B-NS3, AMC substrate fluorescence; also: potency is read from the fitted curve at half-maximal effect; nearly all actives have a fitted effect of over 70% in size
In short: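 Enzyme (1 nM, linked construct) was preincubated with compound for 15 minutes at room temperature in 10 mM Tris-HCl pH 8.0 with 0.01% Tween 20. Bz-Nle-Lys-Arg-Arg-AMC was then added to 10 microM, and AMC fluorescence was recorded immediately and after 15 minutes.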

Compound	Potency
O=C(Nc1ccc(Br)cc1)c1cc(Br)cc(Br)c1O	19.2 µM (active)
C[C@]12CC[C@@H]3c4ccc(OC(=O)N(CCCl)CCCl)cc4CC[C@H]3[C@@H]1CC[C@@H]2O	21.5 µM (active)
O=c1c(C2CC(c3ccc(-c4ccc(Br)cc4)cc3)Cc3ccccc32)c(O)sc2ccccc12 (configuration not stated)	19.2 µM (active)

system: Zika virus NS2B-NS3 protease; assay: Primary screen GU AMC qHTS for Zika virus inhibitors (AID 1347154); conditions: Zika NS2B-NS3 unlinked protease, AMC fluorogenic substrate; series mostly up to 54.1 µM; also: nearly all actives have a fitted effect of over 70% in size; also: potency is read from the fitted curve at half-maximal effect
In short: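 Fluorogenic AMC-substrate cleavage by noncovalent NS2B-NS3 protease complex (25 nM, pH 8.0 Tris buffer with Tween 20) followed for 15 minutes at room temperature (~20% conversion). Percent inhibition from ex340/em450 signal change, fitted by 4-parameter Hill equation.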

Compound	Potency
O=c1[nH]oc2c1CCNC2	inactive
O=P1(N(CCCl)CCCl)NCCCO1 (configuration not stated)	inactive
C[C@]12Cc3cn[nH]c3C[C@@H]1CC[C@@H]1[C@@H]2CC[C@@]2(C)[C@H]1CC[C@]2(C)O	inactive
CC(NC(C)(C)C)C(=O)c1cccc(Cl)c1 (configuration not stated)	inactive
C=C(C)[C@H]1CN[C@H](C(=O)O)[C@H]1CC(=O)O	inactive
C[C@](O)(CS(=O)(=O)c1ccc(F)cc1)C(=O)Nc1ccc(C#N)c(C(F)(F)F)c1	inactive
COc1cc(CC(C)N)cc(OC)c1OC (configuration not stated)	inactive
CCOP(=S)(OCC)Oc1ccc2c(C)c(Cl)c(=O)oc2c1	inactive
NC(=O)c1cc([N+](=O)[O-])cc([N+](=O)[O-])c1	inactive
NCCc1ccc(O)cc1	inactive
COc1ccc2c(c1OC)C(=O)O[C@H]2[C@@H]1c2cc3c(cc2CCN1C)OCO3	inactive
CN1C(=O)CCS(=O)(=O)C1c1ccc(Cl)cc1 (configuration not stated)	inactive
O=C(Nc1ccc(Br)cc1)c1cc(Br)cc(Br)c1O	35.5 µM (active)
C#C[C@]1(O)CC[C@H]2[C@@H]3CCC4=CC(=O)CC[C@]4(C)[C@H]3CC[C@@]21C	inactive
CC(C)(C)NCC(O)c1ccccc1Cl (configuration not stated)	inactive
Cc1ncsc1CCCl	inactive
CC(C)c1cccc(C(C)C)c1O	inactive

Compound	Potency
CCC1(c2ccc(N)cc2)CCC(=O)NC1=O (configuration not stated)	inactive
C[C@]12CC[C@@H]3c4ccc(OC(=O)N(CCCl)CCCl)cc4CC[C@H]3[C@@H]1CC[C@@H]2O	15.8 µM (active)
O=C(O)CCCc1ccc(N(CCCl)CCCl)cc1	inactive
C[C@]12CCC(=O)C=C1CC[C@@H]1[C@@H]2CC[C@@]2(C)[C@H]1CC[C@]2(C)O	inactive
O=c1oc2ccccc2c(O)c1Cc1c(O)c2ccccc2oc1=O	inactive
CCC(C)C(C)(COC(N)=O)COC(N)=O (configuration not stated)	inactive
O=C(N/N=C/c1ccc([N+](=O)[O-])o1)c1cc([N+](=O)[O-])cc([N+](=O)[O-])c1O	inactive
COP(=S)(OC)Oc1ccc(SC)c(C)c1	inactive
COc1cc(CCN)cc(OC)c1OC	inactive
CC(C)N(CCC(C(N)=O)(c1ccccc1)c1ccccn1)C(C)C (configuration not stated)	inactive
CC(=O)C1CCOC1=O (configuration not stated)	inactive
CCOC(=O)CC(SP(=S)(OC)OC)C(=O)OCC (configuration not stated)	inactive
O=C(O)c1ccc(=O)[nH]c1	inactive
COc1cccc2c1C(=O)c1c(O)c3c(c(O)c1C2=O)C[C@@](O)(C(=O)CO)CC3OC1CC(N2CCOC(OC)C2)C(O)C(C)O1 (some centres not stated)	inactive
CCN(CC)C(=O)[C@@H]1C=C2c3cccc4[nH]cc(c34)C[C@H]2N(C)C1	35.5 µM (active)
CC(C)NC(C)C	inactive

system: Zika virus NS2B-NS3 protease (linked construct); assay: Primary screen NINDS Rhodamine qHTS for Zika virus inhibitors (AID 1347160); conditions: purified NS2B-NS3 protease, Rhodamine110 substrate fluorescence; series mostly up to 57.1 µM; also: nearly all actives have a fitted effect of over 55% in size
In short: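 In 10 mM Tris-HCl pH 8.0 containing 0.01% Tween 20, linked NS2B-NS3 protease (25 nM final) is exposed to test compounds for 15 min. Cleavage of 1.5 microM Rhodamine110 substrate is tracked by fluorescence over 15 min.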

Compound	outcome
CC(NC(C)(C)C)C(=O)c1cccc(Cl)c1 (configuration not stated)	inactive
NCCc1ccc(O)cc1	inactive
CC(C)N(CCC(C(N)=O)(c1ccccc1)c1ccccn1)C(C)C (configuration not stated)	inactive

system: not listed separately; assay: Confirmatory screen NINDS Rhodamine qHTS for Zika virus inhibitors (AID 1347161); conditions: purified enzyme assay, Rhodamine110 substrate fluorescence, 15 min; also: potency is read from the fitted curve at half-maximal effect; nearly all actives have a fitted effect of over 60% in size
In short: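 Aprotinin served as in-plate control. Conditions: 25 nM linked NS2B-NS3, pH 8.0 Tris buffer, titrated compounds, 15 min preincubation and 15 min reaction with 1.5 microM Rhod110 substrate at room temperature.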

Compound	Potency
O=C1OC(c2ccc(O)c(S(=O)(=O)O)c2)(c2ccc(O)c(S(=O)(=O)O)c2)c2c(Br)c(Br)c(Br)c(Br)c21	2.51 µM (active)
O=C(Nc1ccc(Br)cc1)c1cc(Br)cc(Br)c1O	3.12 µM (active)
C[C@]12CC[C@@H]3c4ccc(OC(=O)N(CCCl)CCCl)cc4CC[C@H]3[C@@H]1CC[C@@H]2O	1.97 µM (active)
O=c1c(C2CC(c3ccc(-c4ccc(Br)cc4)cc3)Cc3ccccc32)c(O)sc2ccccc12 (configuration not stated)	2.2 µM (active)

system: Zika virus NS2B-NS3 protease (linked); assay: 384 well plate NINDS AMC confirmatory qHTS for Zika virus inhibitors (AID 1347163); conditions: Recombinant NS2B-NS3 protease, Ac-VKTGKR-AMC fluorescence; series mostly up to 1 mM; also: nearly all actives have a fitted effect of over 50% in size; also: potency is read from the fitted curve at half-maximal effect
In short: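 Linked NS2B-NS3 protease (final 5 nM, 30 nM or 60 nM) was preincubated with compounds (final up to 1 mM) for ~15 minutes. Ac-VKTGKR-AMC substrate (final 30 microM) then reacted for 25 minutes at room temperature in the dark. Fluorescence (ex 355/em 460 nm) was normalized to no-enzyme and no-inhibitor controls.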

Compound	Potency
O=C1OC(c2ccc(O)c(S(=O)(=O)O)c2)(c2ccc(O)c(S(=O)(=O)O)c2)c2c(Br)c(Br)c(Br)c(Br)c21	112 µM (active)
O=C(Nc1ccc(Br)cc1)c1cc(Br)cc(Br)c1O	inactive
O=c1c(C2CC(c3ccc(-c4ccc(Br)cc4)cc3)Cc3ccccc32)c(O)sc2ccccc12 (configuration not stated)	11.2 µM (active)

system: Zika virus NS2B-NS3 protease (linked construct); assay: 384 well plate NINDS Rhodamine confirmatory qHTS for Zika virus inhibitors (AID 1347164); conditions: rhodamine-110 peptide substrate fluorescence; also: potency is read from the fitted curve at half-maximal effect; nearly all actives have a fitted effect of over 65% in size
From the text: Description: Assay Submitters (PI): Avindra Nath, Ph.D., National Institute of Neurological Disorders and Stroke (NINDS), Bethesda, MD Radhakrishnan Padmanabhan, Ph.D., Georgetown University (GU), Washington D.C. Zika Virus causes congenital defects, including microcephaly and is associated with Guillain-Barre syndrome, eningoencephalitis and myelitis in infected adult. […] Using a target-based approach, we hope to establish a screening paradigm to uncover novel, cell-active NS2B-NS3 protease (Zika Virus) specific inhibitors from NCATS' collection of small molecules using qHTS. […] Four assay panel was created to identify potential Zika Virus inhibitors. Namely, (1) GU unlinked NS2B-NS3 AMC tagged protease qHTS, (2) GU unlinked NS2B-NS3 Rhodamine tagged protease qHTS, (3) NINDS linked NS2B-NS3 AMC tagged protease qHTS, (4) NINDS linked NS2B-NS3 Rhodamine tagged protease qHTS. Active compounds are validated using a secondary assay in 384 well plate format. Early Translation Branch (ETB) National Center for Advancing Translational Sciences (NCATS), Rockville, MD National Institute of Health (NIH), Bethesda, Maryland
384-well NINDS Rhodamine Assay: The protease was diluted to 7.5 nM, 40.9 nM, or 82 nM in assay buffer and dispensed into a 96-well PCR plate (Applied Biosystems); 20 or 22 microL was transferred to a black 384-well assay plate (final protease concentration of 5 nM, 30 nM, or 60 nM, respectively). Compounds (3 microL, 1 microM - 10 mM, DMSO) were diluted and transferred to the assay plate (final concentrations ranged from 100 nM to 1 mM). Compounds were incubated with protease for ~15 minutes. The substrate, Rhodamine 110 (Ac-LKRR-Rd; Genscript), was dissolved in DMSO to a concentration of 6 mM and further diluted into assay buffer to a working concentration of 180 microM, then dispensed into a 384-well preparation plate (Eppendorf). […] After 25 minutes, the fluorescence intensity (excitation: 485 nm, emission: 538 nm) was measured and normalized to no-enzyme and no-inhibitor controls. […]

Compound	Potency
O=C(Nc1ccc(Br)cc1)c1cc(Br)cc(Br)c1O	44.7 µM (active)
C[C@]12CC[C@@H]3c4ccc(OC(=O)N(CCCl)CCCl)cc4CC[C@H]3[C@@H]1CC[C@@H]2O	39.8 µM (active)
O=c1c(C2CC(c3ccc(-c4ccc(Br)cc4)cc3)Cc3ccccc32)c(O)sc2ccccc12 (configuration not stated)	17.8 µM (active)

system: not listed separately; assay: Vero cells viability qHTS for Zika virus inhibitors (AID 1347167); conditions: cytotoxicity counter-screen (Zika); series mostly up to 45.9 µM; also: potency is read from the fitted curve at half-maximal effect
In short: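 Compounds were tested in concentration series on cells grown in DMEM containing 4% FBS. After 24 to 48 hours, cellular ATP was measured by luminescence with CellTiter Glo.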

Compound	Potency
O=C(Nc1ccc(Br)cc1)c1cc(Br)cc(Br)c1O	23.4 µM (active)
C[C@]12CC[C@@H]3c4ccc(OC(=O)N(CCCl)CCCl)cc4CC[C@H]3[C@@H]1CC[C@@H]2O	inactive
O=c1c(C2CC(c3ccc(-c4ccc(Br)cc4)cc3)Cc3ccccc32)c(O)sc2ccccc12 (configuration not stated)	inactive
